Test results as given in the supplement of paper PMC11732987, “Enantioselective OTUD7B fragment discovery through chemoproteomics screening and high-throughput optimisation” (Communications Chemistry, 2025).

Legend:
Assay in all cases: log2 ratio of Biotin-Ahx-Ub-VS probe labelling (fragment/DMSO); higher = less target engagement (more negative = stronger competition), active = hit call of the paper (q ≤ 0.05, log2 ratio ≤ -1)
Settings in all cases: compound concentration: 200 uM; treatment time: 3 h
[1] = target: USP34 (UniProt Q70CQ2)
Procedure, shortened: (§1)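 The table lists average log2 ratios of fragment over vehicle, from an unpaired t-test on global-median-normalised Spectronaut label-free quantities. Proteins with ≥2 unique peptides were used. Samples were HEK293T lysate (495 µg) treated in triplicate with fragment at 200 µM or vehicle for 3 h, then with Biotin-Ahx-Ub-VS (0.5 µM final) for 1 h, with labelled DUBs NeutrAvidin-enriched and run by diaPASEF LC-MS/MS.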

[2] = target: T1, USP36 (UniProt Q9P275)
T1 sequence (whole entry): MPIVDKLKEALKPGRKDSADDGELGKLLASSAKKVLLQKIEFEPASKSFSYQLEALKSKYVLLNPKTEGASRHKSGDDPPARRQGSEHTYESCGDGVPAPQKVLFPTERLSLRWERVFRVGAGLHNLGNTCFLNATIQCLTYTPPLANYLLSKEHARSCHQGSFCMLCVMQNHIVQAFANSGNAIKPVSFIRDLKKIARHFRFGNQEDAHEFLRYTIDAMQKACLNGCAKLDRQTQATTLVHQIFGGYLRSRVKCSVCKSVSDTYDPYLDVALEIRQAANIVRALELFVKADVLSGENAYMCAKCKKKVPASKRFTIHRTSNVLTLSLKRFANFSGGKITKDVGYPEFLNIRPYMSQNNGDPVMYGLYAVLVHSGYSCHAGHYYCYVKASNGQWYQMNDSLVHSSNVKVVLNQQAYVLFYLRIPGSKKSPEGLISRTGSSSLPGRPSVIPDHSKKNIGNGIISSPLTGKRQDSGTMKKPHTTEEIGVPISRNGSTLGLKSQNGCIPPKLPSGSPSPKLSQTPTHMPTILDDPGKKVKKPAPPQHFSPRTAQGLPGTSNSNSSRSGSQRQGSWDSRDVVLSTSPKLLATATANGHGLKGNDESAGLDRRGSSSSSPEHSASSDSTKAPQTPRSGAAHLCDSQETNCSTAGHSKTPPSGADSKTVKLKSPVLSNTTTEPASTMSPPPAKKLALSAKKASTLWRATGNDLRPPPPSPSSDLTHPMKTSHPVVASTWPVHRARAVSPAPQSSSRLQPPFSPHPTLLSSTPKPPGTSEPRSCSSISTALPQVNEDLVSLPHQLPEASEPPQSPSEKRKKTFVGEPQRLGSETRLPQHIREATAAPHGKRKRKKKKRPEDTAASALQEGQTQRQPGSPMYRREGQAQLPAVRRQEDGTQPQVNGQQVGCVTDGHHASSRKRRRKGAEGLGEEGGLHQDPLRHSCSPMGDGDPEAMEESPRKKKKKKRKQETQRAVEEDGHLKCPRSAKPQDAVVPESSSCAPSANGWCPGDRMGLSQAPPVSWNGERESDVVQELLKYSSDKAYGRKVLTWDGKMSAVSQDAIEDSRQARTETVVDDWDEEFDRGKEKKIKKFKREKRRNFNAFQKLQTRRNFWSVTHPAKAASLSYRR
Procedure, shortened: as §1

[3] = target: T2, USP38 (UniProt Q8NB14)
T2 sequence (whole entry): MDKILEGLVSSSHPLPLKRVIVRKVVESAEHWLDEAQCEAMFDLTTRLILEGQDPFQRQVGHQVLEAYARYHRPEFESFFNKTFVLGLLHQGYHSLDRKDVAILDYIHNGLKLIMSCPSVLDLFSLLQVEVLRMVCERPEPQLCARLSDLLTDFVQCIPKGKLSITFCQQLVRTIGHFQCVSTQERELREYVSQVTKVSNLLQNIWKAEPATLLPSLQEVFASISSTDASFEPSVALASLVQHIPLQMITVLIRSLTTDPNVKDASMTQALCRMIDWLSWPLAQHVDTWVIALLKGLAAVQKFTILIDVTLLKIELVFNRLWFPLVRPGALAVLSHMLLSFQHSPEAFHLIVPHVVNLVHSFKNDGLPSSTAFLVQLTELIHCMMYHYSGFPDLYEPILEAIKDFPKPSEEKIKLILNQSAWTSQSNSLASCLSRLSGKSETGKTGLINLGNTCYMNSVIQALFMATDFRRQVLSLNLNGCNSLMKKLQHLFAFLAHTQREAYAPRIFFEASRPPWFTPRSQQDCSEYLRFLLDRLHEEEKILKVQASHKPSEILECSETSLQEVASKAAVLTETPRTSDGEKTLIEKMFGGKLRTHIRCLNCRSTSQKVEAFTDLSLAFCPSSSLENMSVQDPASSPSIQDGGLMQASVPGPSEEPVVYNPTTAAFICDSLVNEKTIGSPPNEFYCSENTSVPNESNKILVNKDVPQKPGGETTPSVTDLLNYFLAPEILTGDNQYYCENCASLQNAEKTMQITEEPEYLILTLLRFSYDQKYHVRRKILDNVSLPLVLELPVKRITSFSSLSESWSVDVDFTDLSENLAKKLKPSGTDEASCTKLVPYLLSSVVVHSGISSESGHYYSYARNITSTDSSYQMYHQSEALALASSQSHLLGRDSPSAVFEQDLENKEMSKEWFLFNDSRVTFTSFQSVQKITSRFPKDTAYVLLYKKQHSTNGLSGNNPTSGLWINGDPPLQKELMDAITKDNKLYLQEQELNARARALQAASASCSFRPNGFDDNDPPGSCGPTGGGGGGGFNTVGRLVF
Procedure, shortened: as §1

[4] = target: T3, USP39 (UniProt Q53GS9)
T3 sequence (whole entry): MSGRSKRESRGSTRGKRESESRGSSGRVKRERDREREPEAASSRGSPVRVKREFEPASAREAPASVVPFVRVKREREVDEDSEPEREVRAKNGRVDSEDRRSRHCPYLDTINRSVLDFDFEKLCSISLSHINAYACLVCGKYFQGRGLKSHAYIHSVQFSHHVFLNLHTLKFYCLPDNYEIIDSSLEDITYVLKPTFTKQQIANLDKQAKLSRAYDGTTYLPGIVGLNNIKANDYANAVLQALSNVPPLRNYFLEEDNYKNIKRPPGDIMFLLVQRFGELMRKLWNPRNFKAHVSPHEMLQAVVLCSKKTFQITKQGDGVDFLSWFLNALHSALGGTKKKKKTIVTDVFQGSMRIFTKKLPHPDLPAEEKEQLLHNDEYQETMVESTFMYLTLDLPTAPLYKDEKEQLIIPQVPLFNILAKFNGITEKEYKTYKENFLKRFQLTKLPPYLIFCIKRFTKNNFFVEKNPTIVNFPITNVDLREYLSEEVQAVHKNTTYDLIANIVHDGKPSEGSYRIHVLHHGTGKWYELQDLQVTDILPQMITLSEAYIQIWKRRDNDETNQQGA
Procedure, shortened: as §1

[5] = target: T4, USP4 (UniProt Q13107)
T4 sequence (whole entry): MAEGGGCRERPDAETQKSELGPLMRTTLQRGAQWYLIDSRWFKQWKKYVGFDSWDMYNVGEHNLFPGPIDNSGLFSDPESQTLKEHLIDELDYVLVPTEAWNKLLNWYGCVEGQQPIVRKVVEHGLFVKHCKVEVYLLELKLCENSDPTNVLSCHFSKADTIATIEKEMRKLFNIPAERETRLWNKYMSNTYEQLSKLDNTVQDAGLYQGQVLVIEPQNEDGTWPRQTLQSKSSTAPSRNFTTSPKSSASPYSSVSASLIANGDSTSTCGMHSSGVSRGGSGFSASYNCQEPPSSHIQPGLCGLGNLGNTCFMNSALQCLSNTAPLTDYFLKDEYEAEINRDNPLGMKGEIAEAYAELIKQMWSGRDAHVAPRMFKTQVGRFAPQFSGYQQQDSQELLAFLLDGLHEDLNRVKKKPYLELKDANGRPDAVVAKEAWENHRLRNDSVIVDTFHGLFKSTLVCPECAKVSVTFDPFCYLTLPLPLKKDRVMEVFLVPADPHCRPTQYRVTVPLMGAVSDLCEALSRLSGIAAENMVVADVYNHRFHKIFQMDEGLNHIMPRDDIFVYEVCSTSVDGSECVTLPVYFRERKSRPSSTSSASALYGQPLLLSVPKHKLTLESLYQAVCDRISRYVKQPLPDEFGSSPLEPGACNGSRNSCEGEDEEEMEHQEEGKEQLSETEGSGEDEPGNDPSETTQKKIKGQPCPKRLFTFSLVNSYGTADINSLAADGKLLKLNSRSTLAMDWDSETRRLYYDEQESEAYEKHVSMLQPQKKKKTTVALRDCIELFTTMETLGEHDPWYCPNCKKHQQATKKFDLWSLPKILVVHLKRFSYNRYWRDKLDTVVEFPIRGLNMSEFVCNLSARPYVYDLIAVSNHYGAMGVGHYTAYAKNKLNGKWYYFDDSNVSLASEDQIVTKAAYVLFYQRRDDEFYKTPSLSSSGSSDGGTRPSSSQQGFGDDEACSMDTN
Procedure, shortened: as §1

Measured: log2 ratio of Biotin-Ahx-Ub-VS probe labelling

USP34, sequence (Q70CQ2 whole entry, the tested form may be a part): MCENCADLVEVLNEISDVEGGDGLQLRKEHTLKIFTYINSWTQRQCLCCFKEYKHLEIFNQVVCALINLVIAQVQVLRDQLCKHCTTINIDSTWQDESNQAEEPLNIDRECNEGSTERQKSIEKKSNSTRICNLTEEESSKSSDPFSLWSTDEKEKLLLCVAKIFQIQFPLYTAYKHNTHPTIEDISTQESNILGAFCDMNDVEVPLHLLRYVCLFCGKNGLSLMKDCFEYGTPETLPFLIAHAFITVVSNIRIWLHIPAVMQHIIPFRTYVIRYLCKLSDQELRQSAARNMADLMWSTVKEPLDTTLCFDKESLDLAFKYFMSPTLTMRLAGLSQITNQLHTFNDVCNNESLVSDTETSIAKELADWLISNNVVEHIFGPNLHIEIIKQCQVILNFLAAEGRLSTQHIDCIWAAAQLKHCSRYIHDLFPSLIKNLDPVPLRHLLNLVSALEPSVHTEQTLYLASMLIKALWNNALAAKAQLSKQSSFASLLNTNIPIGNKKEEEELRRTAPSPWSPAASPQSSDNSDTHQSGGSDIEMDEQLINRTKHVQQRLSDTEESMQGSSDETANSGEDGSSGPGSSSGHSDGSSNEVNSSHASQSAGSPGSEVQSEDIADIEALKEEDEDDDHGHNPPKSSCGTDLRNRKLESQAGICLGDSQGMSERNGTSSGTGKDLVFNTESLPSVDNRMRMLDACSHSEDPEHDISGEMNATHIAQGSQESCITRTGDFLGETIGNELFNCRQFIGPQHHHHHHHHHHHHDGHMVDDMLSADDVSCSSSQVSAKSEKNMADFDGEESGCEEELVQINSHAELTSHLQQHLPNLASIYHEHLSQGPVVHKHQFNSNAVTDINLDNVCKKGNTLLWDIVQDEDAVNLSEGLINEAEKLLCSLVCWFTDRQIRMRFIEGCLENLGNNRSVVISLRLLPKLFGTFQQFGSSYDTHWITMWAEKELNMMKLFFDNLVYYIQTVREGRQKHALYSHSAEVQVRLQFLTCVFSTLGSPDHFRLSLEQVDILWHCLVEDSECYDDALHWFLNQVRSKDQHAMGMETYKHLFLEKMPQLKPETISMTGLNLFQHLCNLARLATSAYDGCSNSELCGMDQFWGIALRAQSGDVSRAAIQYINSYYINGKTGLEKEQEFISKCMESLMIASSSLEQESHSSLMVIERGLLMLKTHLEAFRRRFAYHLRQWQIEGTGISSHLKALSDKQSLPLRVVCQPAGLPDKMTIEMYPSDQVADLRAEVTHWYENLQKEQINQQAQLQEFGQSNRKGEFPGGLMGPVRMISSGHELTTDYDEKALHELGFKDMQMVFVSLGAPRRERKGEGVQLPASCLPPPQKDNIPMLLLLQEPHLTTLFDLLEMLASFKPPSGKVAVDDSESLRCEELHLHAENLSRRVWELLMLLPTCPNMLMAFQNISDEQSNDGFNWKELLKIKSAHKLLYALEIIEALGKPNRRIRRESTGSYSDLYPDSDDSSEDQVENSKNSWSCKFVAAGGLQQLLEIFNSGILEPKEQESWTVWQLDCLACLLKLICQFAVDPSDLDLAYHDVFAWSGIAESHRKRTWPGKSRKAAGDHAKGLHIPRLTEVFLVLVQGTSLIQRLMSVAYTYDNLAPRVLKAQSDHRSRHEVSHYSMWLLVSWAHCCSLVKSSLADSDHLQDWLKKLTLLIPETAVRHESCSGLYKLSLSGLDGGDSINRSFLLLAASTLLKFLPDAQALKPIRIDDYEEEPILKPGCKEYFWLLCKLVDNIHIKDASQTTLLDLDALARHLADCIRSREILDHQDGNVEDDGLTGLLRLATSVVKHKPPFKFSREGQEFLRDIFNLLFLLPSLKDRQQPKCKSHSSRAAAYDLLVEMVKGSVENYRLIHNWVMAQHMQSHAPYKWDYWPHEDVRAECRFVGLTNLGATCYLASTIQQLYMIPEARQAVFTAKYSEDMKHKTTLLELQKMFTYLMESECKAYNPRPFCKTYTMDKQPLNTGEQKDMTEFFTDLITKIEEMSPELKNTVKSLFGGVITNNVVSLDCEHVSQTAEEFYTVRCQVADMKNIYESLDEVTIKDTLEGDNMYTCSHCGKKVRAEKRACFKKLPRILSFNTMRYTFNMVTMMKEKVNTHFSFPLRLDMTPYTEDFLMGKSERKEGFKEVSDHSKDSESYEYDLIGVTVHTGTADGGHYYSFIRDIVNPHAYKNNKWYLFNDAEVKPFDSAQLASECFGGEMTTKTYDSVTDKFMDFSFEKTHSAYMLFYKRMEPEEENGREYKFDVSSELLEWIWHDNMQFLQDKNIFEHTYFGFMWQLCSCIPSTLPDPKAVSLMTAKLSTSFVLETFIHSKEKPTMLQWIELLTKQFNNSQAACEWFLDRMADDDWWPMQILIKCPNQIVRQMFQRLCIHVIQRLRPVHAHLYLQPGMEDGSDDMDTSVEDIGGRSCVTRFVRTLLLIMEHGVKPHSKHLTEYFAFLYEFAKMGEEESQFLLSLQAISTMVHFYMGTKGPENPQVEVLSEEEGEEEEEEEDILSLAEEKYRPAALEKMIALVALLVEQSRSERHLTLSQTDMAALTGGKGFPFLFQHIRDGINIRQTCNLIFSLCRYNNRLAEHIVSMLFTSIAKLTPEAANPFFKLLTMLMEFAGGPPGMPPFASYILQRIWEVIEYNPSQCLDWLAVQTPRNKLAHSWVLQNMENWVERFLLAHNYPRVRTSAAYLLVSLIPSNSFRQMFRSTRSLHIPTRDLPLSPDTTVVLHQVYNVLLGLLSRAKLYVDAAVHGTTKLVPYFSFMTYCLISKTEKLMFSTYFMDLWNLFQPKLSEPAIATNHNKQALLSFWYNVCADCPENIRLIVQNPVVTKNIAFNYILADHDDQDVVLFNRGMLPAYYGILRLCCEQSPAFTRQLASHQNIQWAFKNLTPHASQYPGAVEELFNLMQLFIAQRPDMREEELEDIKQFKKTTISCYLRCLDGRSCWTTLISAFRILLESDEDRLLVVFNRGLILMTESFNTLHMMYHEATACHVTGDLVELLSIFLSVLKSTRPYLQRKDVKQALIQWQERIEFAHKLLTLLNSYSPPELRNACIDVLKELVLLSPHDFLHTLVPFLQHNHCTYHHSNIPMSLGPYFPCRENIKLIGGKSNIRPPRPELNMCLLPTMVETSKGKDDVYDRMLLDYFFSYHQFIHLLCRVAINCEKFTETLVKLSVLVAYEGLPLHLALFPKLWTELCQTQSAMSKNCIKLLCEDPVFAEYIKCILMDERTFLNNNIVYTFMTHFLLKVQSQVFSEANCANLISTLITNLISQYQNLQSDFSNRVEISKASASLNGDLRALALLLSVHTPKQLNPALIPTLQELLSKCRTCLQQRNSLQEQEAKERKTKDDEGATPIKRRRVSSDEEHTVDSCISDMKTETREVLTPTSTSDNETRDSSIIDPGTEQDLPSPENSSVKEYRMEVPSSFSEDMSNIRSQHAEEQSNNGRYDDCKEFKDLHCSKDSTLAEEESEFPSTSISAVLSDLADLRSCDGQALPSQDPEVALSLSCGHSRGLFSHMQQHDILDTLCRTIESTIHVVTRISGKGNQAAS

CN(C(=O)CCl)c1nc2ccccc2s1
inactive: [1] -0.279 | [2] -0.0441 | [3] -0.124 | [4] 0.31 | [5] 0.161
